# Laboratory results reported in PubChem BioAssay (Tox21).
# Results filed as inconclusive are left out. Entries that show only a call come without a potency. Values without a mark were called inactive. The source made the active and inactive calls. Unless noted, calls come from the whole dose curve; as a rule, active = well fitted curve in the direction sought with a large enough effect in the repeat runs; inconclusive = weak or mixed curves; inactive = no such curve, though single readings can be large; an effect the other way counts as inactive or inconclusive.
# Experiments:
# [1] = qHTS assay to identify small molecule antagonists of the glucocorticoid receptor (GR) signaling pathway - cell viability counter screen (AID 720693); note: nearly all actives have a fitted effect of over 55% in size
# [2] = qHTS assay for identifying genotoxic compounds that show differential cytotoxicity against isogenic chicken DT40 cell lines with known DNA damage response pathways - wild type cell line (AID 743012); note: nearly all actives have a fitted effect of over 60% in size; note: potency is the fitted concentration of half-maximal effect
# Procedure, shortened: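 Wild-type DT40 cells (300/well) exposed to compounds for 40 hours at 37 C/5% CO2. Viability read by CellTiter-Glo luminescence after 30 min at room temperature.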
# [3] = qHTS assay for identifying genotoxic compounds that show differential cytotoxicity against isogenic chicken DT40 cell lines with known DNA damage response pathways - Rev3 mutant cell line (AID 743014); note: nearly all actives have a fitted effect of over 55% in size; note: potency is the fitted concentration of half-maximal effect
# [4] = qHTS assay for identifying genotoxic compounds that show differential cytotoxicity against isogenic chicken DT40 cell lines with known DNA damage response pathways - Rad54/Ku70 mutant cell line (AID 743015); note: nearly all actives have a fitted effect of over 60% in size; note: potency is the fitted concentration of half-maximal effect
# [5] = qHTS assay to identify small molecule antagonists of the androgen receptor (AR) signaling pathway - cell viability counter screen (AID 743033; note: nearly all actives have a fitted effect of over 45% in size)
# [6] = qHTS assay to identify small molecule antagonists of the androgen receptor (AR) signaling pathway using the MDA cell line - cell viability counter screen (AID 743041; note: nearly all actives have a fitted effect of over 45% in size; note: potency is the fitted concentration of half-maximal effect)
# Procedure, shortened: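 R1881-driven MDA-kb2 AR-luc cells, 3,000/well, were dosed with library compounds for 16 h; cell health came from CellTiter-Fluor fluorescence in the reporter wells.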
# [7] = qHTS assay to identify small molecule antagonists of the thyroid receptor (TR) signaling pathway - cell viability counter screen (AID 743064); note: nearly all actives have a fitted effect of over 50% in size
# Procedure, shortened: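 In-well cytotoxicity read by CellTiter-Fluor (30 min, 37 C) following 23.5 h exposure of GH3 cells bearing a TRE-luciferase sensor. Compounds were added alongside 1 nM (final) T3 to drive TR transactivation.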
# [8] = qHTS assay to identify small molecule antagonists of the thyroid receptor (TR) signaling pathway (AID 743065); note: nearly all actives have a fitted effect of over 55% in size; note: potency is the fitted concentration of half-maximal effect
# Procedure, shortened: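 Antagonism measured as loss of luciferase signal in GH3 cells stably carrying a TRE-luciferase reporter, co-treated with compound and T3 (1 nM final) for 23.5 h at 37 C. Viability was read in the same well by CellTiter-Fluor.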
# [9] = test system: thyroid hormone receptor (rat, GH3 cells); assay: qHTS assay to identify small molecule agonists of the thyroid receptor (TR) signaling pathway (AID 743066; calls by dose curve)
# [10] = molecular target: Estrogen receptor (Homo sapiens) (UniProt P03372); assay: qHTS assay to identify small molecule antagonists of the estrogen receptor alpha (ER-alpha) signaling pathway (AID 743069; active = well fitted curve in the direction sought with a large enough effect in the signal ratio in the repeat runs, not every such curve was filed as active; the % refers to the signal ratio)
# Sequence of Estrogen receptor (Homo sapiens) (P03372 whole entry, looked up): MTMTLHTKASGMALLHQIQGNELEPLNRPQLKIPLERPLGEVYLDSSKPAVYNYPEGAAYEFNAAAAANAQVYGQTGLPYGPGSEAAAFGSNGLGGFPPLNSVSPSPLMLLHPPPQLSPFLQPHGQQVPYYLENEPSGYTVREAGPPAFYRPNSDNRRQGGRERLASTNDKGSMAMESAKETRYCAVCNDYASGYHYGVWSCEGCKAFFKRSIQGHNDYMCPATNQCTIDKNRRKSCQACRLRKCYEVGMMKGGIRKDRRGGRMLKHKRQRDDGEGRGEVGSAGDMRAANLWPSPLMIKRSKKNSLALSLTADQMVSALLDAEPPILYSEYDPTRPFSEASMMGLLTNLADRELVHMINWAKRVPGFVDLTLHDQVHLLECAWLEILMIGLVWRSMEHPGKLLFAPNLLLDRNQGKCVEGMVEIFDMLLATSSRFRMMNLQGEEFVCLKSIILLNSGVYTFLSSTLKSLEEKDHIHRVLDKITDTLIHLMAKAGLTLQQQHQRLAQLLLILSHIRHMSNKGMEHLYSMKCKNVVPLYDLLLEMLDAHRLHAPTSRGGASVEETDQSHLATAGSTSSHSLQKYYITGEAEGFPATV
# Procedure, shortened: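 Compound effects are measured against 17beta-estradiol stimulation in HEK293 cells with a UAS-controlled beta-lactamase reporter for ER-alpha. Exposure lasts 18 hr at 37C; LiveBLAzer B/G FRET substrate follows for 2 hr at room temperature.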
# [11] = qHTS assay to identify small molecule antagonists of the estrogen receptor alpha (ER-alpha) signaling pathway - cell viability counter screen (AID 743074; calls by dose curve;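 note: HEK293 cells carrying ER-alpha-UAS-bla reporter stimulated with 17beta-estradiol; nearly all actives have a fitted effect of over 45% in size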)
# [12] = molecular target: Estrogen receptor (Homo sapiens) (UniProt P03372); assay: qHTS assay to identify small molecule agonists of the estrogen receptor alpha (ER-alpha) signaling pathway (AID 743075; calls by dose curve)
# [13] = qHTS assay to identify small molecule antagonists of the estrogen receptor alpha (ER-alpha) signaling pathway using the BG1 cell line (AID 743080; calls by dose curve;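 note: BG1 cells stimulated with 17beta-estradiol alongside compound; series mostly up to about 70 µM; nearly all actives have a fitted effect of over 25% in size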)
# Procedure, shortened: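 Luciferase inhibition measured with ONE-Glo after 30 min at RT in BG1Luc4E2 cells given test compounds and 17beta-estradiol for 21.5 h at 37 C; CellTiter-Fluor viability read in the same wells beforehand.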
# [14] = qHTS assay to identify small molecule antagonists of the estrogen receptor alpha (ER-alpha) signaling pathway using the BG1 cell line - cell viability counter screen (AID 743081);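 note: compound given together with 17beta-estradiol as the ER stimulus; series mostly up to about 70 µM; nearly all actives have a fitted effect of over 45% in size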
# [15] = molecular target: Aromatase (Homo sapiens) (UniProt P11511); assay: qHTS assay to identify aromatase inhibitors (AID 743083); note: nearly all actives have a fitted effect of over 55% in size; note: potency is the fitted concentration of half-maximal effect
# Sequence of Aromatase (Homo sapiens) (P11511 whole entry, looked up): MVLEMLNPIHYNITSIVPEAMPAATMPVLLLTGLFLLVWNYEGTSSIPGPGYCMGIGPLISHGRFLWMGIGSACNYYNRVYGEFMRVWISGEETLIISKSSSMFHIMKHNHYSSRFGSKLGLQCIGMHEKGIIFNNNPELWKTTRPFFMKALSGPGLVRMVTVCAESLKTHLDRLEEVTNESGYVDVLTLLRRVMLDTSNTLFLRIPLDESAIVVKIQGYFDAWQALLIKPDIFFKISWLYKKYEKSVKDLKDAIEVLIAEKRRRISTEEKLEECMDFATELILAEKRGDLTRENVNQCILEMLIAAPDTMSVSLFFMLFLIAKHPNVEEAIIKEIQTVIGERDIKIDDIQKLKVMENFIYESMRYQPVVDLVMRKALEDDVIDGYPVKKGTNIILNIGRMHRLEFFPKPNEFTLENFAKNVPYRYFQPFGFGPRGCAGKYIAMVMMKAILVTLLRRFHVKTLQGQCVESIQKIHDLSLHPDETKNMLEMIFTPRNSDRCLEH
# [16] = qHTS assay to identify aromatase inhibitors - cell viability counter screen (AID 743084)
# [17] = molecular target: Estrogen receptor (Homo sapiens) (UniProt P03372); assay: qHTS assay to identify small molecule agonists of the estrogen receptor alpha (ER-alpha) signaling pathway using the BG1 cell line (AID 743079); note: nearly all actives have a fitted effect of over 20% in size
# [18] = molecular target: Androgen receptor (Homo sapiens) (UniProt P10275); assay: qHTS assay to identify small molecule agonists of the androgen receptor (AR) signaling pathway (AID 743036; active = well fitted activation curve with a large enough effect in the signal ratio in the repeat runs, with a control signal flat, not every such curve was filed as active; the % refers to the signal ratio)
# Sequence of Androgen receptor (Homo sapiens) (P10275 whole entry, looked up): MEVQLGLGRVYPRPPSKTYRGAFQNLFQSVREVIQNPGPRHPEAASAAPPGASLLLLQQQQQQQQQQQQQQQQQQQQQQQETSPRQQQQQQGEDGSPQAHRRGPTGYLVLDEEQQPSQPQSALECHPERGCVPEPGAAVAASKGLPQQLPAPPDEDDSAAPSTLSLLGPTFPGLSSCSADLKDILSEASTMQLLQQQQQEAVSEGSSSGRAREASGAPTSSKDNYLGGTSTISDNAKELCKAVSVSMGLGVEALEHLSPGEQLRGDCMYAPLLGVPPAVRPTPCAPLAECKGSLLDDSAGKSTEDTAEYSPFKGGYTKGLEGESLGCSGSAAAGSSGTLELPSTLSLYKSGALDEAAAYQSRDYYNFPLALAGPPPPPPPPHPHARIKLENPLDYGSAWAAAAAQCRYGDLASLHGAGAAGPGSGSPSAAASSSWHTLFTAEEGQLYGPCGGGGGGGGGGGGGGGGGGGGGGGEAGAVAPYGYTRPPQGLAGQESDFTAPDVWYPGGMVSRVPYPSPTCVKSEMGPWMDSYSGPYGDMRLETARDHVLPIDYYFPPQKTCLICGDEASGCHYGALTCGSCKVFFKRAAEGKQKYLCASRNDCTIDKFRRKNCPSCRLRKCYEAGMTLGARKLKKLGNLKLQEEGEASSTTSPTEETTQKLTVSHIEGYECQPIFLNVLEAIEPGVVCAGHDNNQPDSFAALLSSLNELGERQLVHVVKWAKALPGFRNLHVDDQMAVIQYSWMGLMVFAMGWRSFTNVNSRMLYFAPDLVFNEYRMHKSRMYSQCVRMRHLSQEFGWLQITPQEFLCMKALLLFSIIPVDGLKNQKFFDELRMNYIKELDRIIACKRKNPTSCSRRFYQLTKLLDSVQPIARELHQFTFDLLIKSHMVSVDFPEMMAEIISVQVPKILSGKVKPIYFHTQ
# Procedure, shortened: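 Activation was read as beta-lactamase FRET signal from LiveBLAzer B/G substrate, added for 2 h at room temperature. Before that, GeneBLAzer AR-UAS-bla GripTite (HEK293) cells had 16 h compound exposure at 37C.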
# [19] = molecular target: Androgen receptor (Homo sapiens) (UniProt P10275); assay: qHTS assay to identify small molecule antagonists of the androgen receptor (AR) signaling pathway using the MDA cell line (AID 743042; note: nearly all actives have a fitted effect of over 55% in size)
# Procedure, shortened: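 Antagonist mode: compounds plus R1881 agonist added to MDA-kb2 AR-luc cells, incubated 16 h at 37C. Luciferase reporter luminescence quantified, with multiplexed CellTiter-Fluor readout for cell viability.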
SMILES,Potency [1],Potency [2],Potency [3],Potency [4],Potency [5],Potency [6],Potency [7],Potency [8],Potency [9],Potency [10],Potency [11],Potency [12],Potency [13],Potency [14],Potency [15],Potency [16],Potency [17],Potency [18],Potency [19]
CCCCC(CC)COC(=O)CCCCCCCCC(=O)OCC(CC)CCCC (stereo not given),inactive,inactive,inactive,inactive,inactive,inactive,inactive,inactive,inactive,inactive,inactive,inactive,inactive,inactive,inactive,inactive,,,
NC(N)=NCCC[C@H](N)C(=O)O,inactive,inactive,inactive,inactive,inactive,inactive,inactive,inactive,inactive,inactive,inactive,inactive,inactive,inactive,inactive,inactive,inactive,,
C[C@H](CCC(=O)O)[C@H]1CC[C@H]2[C@@H]3CC[C@@H]4C[C@H](O)CC[C@]4(C)[C@H]3C[C@H](O)[C@]12C,inactive,inactive,inactive,inactive,inactive,inactive,inactive,68.8 µM (active),inactive,inactive,inactive,inactive,inactive,inactive,inactive,inactive,inactive,,
C=CCOc1ccccc1OCC(O)CNC(C)C (stereo not given),inactive,inactive,inactive,inactive,inactive,inactive,inactive,inactive,inactive,inactive,inactive,inactive,inactive,,inactive,inactive,inactive,,
NCCCN1CCOCC1,inactive,inactive,inactive,inactive,inactive,30.6 µM (active),inactive,inactive,inactive,inactive,inactive,inactive,inactive,inactive,inactive,inactive,inactive,inactive,inactive
CCCCCC[C@@H](O)C/C=C\CCCCCCCC(=O)OC,inactive,inactive,inactive,inactive,inactive,inactive,inactive,inactive,inactive,,inactive,inactive,inactive,inactive,inactive,inactive,inactive,inactive,inactive
CC1(c2ccccc2)OC(C(=O)O)=CC1=O (stereo not given),inactive,inactive,inactive,inactive,inactive,inactive,inactive,inactive,inactive,,inactive,,,inactive,inactive,inactive,,,
O=C1CCCCCCCCCCCC(=O)OCCO1,inactive,54.5 µM (active),27.3 µM (active),27.3 µM (active),inactive,inactive,,,inactive,inactive,inactive,inactive,inactive,inactive,48.6 µM (active),,inactive,,inactive
Nc1ccccc1S(=O)(=O)c1ccccc1,inactive,inactive,inactive,inactive,inactive,inactive,inactive,inactive,inactive,,inactive,,,inactive,,,,,
CCCCNc1ccc(C(=O)OCCOCCOCCOCCOCCOCCOCCOCCOCCOC)cc1,inactive,inactive,inactive,inactive,inactive,inactive,inactive,inactive,inactive,inactive,inactive,inactive,,inactive,inactive,inactive,inactive,,
CC1OC(=O)C(C)OC1=O (stereo not given),inactive,inactive,inactive,inactive,inactive,inactive,inactive,inactive,inactive,inactive,inactive,inactive,inactive,inactive,inactive,inactive,,,
CC(C)O.CC(C)O.CCOC(=O)/C=C(\C)O.CCOC(=O)/C=C(\C)O.[Ti],inactive,inactive,inactive,inactive,inactive,inactive,inactive,inactive,inactive,,inactive,,,inactive,,,,,
CC(COCCO)OCCO (stereo not given),inactive,inactive,inactive,inactive,inactive,inactive,inactive,inactive,inactive,,inactive,,,inactive,inactive,inactive,,inactive,inactive
